Here are results for 35 compounds from PubChem BioAssay (Tox21).

Several values for one entry are separate records, joined by “and”; a condition that tells them apart may be missing. Identical values can stand only once. Records with an inconclusive call do not appear. Activity calls are given as the source filed them. Calls come from the whole dose curve.
% is set by controls: 0 for no effect and ±100 for the full control effect.

Sequence of 5-hydroxytryptamine receptor 2A (Homo sapiens) (P28223 whole entry, looked up): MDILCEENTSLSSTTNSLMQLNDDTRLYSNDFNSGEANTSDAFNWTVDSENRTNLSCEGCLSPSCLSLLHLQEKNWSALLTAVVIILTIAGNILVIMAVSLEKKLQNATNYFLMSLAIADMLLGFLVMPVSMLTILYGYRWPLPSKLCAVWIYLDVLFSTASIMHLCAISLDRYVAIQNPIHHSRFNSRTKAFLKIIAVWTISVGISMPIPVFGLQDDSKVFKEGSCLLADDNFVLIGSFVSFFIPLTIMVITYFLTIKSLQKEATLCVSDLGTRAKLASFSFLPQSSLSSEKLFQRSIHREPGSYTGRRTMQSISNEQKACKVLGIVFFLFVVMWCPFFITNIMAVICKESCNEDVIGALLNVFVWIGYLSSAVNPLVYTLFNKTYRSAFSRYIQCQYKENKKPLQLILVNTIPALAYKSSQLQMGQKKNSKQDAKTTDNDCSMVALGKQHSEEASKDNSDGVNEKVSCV

One assay has as its target 5-hydroxytryptamine receptor 2A (Homo sapiens) (UniProt P28223). As to the kind of experiment: 5-hydroxytryptamine receptor 2A (HTR2A) small molecule agonists, cell-based qHTS assay (AID 1963587). Note: nearly all actives have a fitted effect of over 30% in size. Note: potency is the fitted concentration of half-maximal effect. Particulars: HTR2A-CHO cells, calcium flux fluorescence, agonist mode; series mostly up to 76.8 µM; activation: at the top concentration. The method in brief: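 HTR2A-CHO cells, plated 18 h at 37 C/5% CO2, dye-loaded 1 h at 37 C; compounds in DMSO added by pin tool (agonist mode). Intracellular calcium flux read as kinetic fluorescence on FDSS over 2 min at 1 s intervals.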
(In general: Quantitative high-throughput screening tests each substance at several concentrations.)
For `COc1ccc(NC(C)=O)cc1`, the “activation” value is -0.379% (inactive).

As to `c1cnc2cc3c(cc2n1)C1CNCC3C1`, the “activation” value was -9.94% [at 35.6 µM] (inactive).

As for `OCc1c2ccccc2cc2ccccc12`, the “activation” value was -4.48% (inactive).

As for `CCCc1ccccc1`, the “activation” value is -1.71% (inactive).

As to `CC(=O)CC(C)=O`, the “activation” value was -0.0258% (inactive).

Consider `C=CC(=O)OCCCCCC`, for which the “activation” value is 0.348% (inactive).

As for `CC(C)(C)C(=O)OCOP(=O)(COCCn1cnc2c(N)ncnc21)OCOC(=O)C(C)(C)C`, the “activation” value was -0.566% [at 35.6 µM] (inactive).

As to `Nc1cc(S(=O)(=O)O)cc2cc(S(=O)(=O)O)cc(O)c12`, the Potency result is “inactive”.

On to `N=C(N=C(N)N)N1CCOCC1`, for which the “activation” value is -8.47% [at 35.6 µM] (inactive).

Consider `O=C(O)c1cccc(C(F)(F)F)c1`, for which the “activation” value was 1.33% (inactive).

`CC(O)Cn1cnc2c1c(=O)n(C)c(=O)n2C` (centres undefined): the “activation” value is 0.775% [at 35.6 µM] (inactive).

In the case of `CN(C)CCOC(c1ccc(Cl)cc1)c1ccccn1` (centres undefined), the “activation” value was -10.6% [at 35.6 µM] (inactive).

Regarding `O=C(O)c1cc(-c2ccccc2)nc2ccccc12`, the Potency result is “inactive”.

Take `CC1(C)C(O)C(C)(C)C1O` (centres undefined): the “activation” value is 0.484% (inactive).

For `Cc1ccc(N(C)C)cc1`, the Potency result is “inactive”.

`C/C=C/C(=O)CCCC`: the “activation” value was 2.33% (inactive).

With `C=CCCCCCCCC`, the “activation” value is 2.86% (inactive).

`CC(C)=O`: the “activation” value was 17.5% (inactive).

For the compound `O=C(O)[C@@H]1[C@H]2C[C@H]3c4[nH]c5ccccc5c4CCN3C[C@@H]2CC[C@@H]1O`, the “activation” value was 16.2% [at 35.6 µM] (inactive).

On to `C=CC(C)CCC=C(C)C` (centres undefined), for which the “activation” value is -3.35% (inactive).

Regarding `O=C(O)C(=O)Nc1cccc(-c2nn[nH]n2)c1`, the “activation” value was 2.11% [at 35.6 µM] (inactive).

Consider `CN(C)N=Nc1ccccc1`, for which the “activation” value was 2% (inactive).

As to `OCCOc1ccc(OCCO)cc1`, the “activation” value is 0.971% (inactive).

Regarding `CC(C)CCCCCCc1ccc(O)cc1`, the Potency was 44.4 µM (active) and 49 µM (active).

Regarding `C=CCS(=O)(=O)O`, the “activation” value is -2.52% (inactive).

For `CCCCSCCCC`, the “activation” value was -0.229% (inactive).

Turning to `CCNc1nc(N)nc(Cl)n1`, the “activation” value was -0.507% (inactive).

On to `Cc1ccc(N)cc1[N+](=O)[O-]`, for which the “activation” value is -0.259% (inactive).

On to `CC(C[N+](C)(C)C)OC(N)=O` (centres undefined), for which the “activation” value was 1.19% [at 35.6 µM] (inactive).

`O=C(O)CCCCCCCCCCCC(=O)O`: the Potency result was “inactive”.

Turning to `COc1cc(C(=O)N2CCOCC2)cc(OC)c1OC`, the “activation” value was -1.68% [at 35.6 µM] (inactive).

The target in the next assay is Muscarinic acetylcholine receptor M1 (Homo sapiens) (UniProt P11229). Put plainly: Cholinergic receptor muscarinic 1 (CHRM1) small molecule antagonists, cell-based qHTS assay (AID 1963588). Note: nearly all actives have a fitted effect of over 40% in size. Particulars: CHRM1-CHO antagonist mode, calcium flux fluorescence; series mostly up to 61.5 µM; activity, negative = inhibition: at the top concentration. The method in brief: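 CHRM1-CHO calcium-flux assay, antagonist mode. Cells were seeded 18 h, dye-loaded 1 h at 37 C and given compound for 5 min at RT, then acetylcholine was added at 50nM. FDSS fluorescence was read 3 min; 15 concentrations, three runs.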
Sequence of Muscarinic acetylcholine receptor M1 (Homo sapiens) (P11229 whole entry, looked up): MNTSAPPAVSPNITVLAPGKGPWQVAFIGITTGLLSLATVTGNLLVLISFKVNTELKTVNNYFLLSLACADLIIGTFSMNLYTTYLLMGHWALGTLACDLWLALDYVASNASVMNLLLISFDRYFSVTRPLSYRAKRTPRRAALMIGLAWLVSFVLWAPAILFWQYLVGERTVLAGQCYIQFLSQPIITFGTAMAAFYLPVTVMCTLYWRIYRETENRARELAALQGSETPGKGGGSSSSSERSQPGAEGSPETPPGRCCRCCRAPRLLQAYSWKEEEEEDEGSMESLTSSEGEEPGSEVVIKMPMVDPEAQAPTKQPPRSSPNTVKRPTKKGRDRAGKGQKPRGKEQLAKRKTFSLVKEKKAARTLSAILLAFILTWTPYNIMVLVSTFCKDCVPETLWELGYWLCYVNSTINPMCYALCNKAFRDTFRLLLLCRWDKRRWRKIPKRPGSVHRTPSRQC
As to `COc1ccc(NC(C)=O)cc1`, the “activity, negative = inhibition” value is 7.2% (inactive).

On to `c1cnc2cc3c(cc2n1)C1CNCC3C1`, for which the “activity, negative = inhibition” value was 5% [at 28.3 µM] (inactive).

Regarding `OCc1c2ccccc2cc2ccccc12`, the “activity, negative = inhibition” value was 3.45% (inactive).

Consider `Oc1ccc(Cl)cc1Sc1cc(Cl)ccc1O`, for which the Potency entry was “inactive”.

For the compound `CCCc1ccccc1`, the “activity, negative = inhibition” value was -0.85% (inactive).

Consider `CC(=O)CC(C)=O`, for which the “activity, negative = inhibition” value was 15.6% (inactive).

Consider `C=CC(=O)OCCCCCC`, for which the “activity, negative = inhibition” value is 3.74% (inactive).

In the case of `CC(C)(C)C(=O)OCOP(=O)(COCCn1cnc2c(N)ncnc21)OCOC(=O)C(C)(C)C`, the “activity, negative = inhibition” value is 21% [at 28.3 µM] (inactive).

For the compound `N=C(N=C(N)N)N1CCOCC1`, the “activity, negative = inhibition” value was 54.8% [at 28.3 µM] (inactive).

In the case of `Oc1c(Cl)ccc(Cl)c1Cl`, the Potency entry is “inactive”.

With `CC1=CC[C@@]23C[C@@H]1C(C)(C)[C@@H]2CC[C@H]3C`, the “activity, negative = inhibition” value is -5.35% (inactive).

With `CC(O)Cn1cnc2c1c(=O)n(C)c(=O)n2C` (centres undefined), the “activity, negative = inhibition” value is 5.13% [at 28.3 µM] (inactive).

With `O=C(O)c1cc(-c2ccccc2)nc2ccccc12`, the Potency entry is “inactive”.

Regarding `CC1(C)C(O)C(C)(C)C1O` (centres undefined), the “activity, negative = inhibition” value was -2.61% (inactive).

Take `Cc1ccc(N(C)C)cc1`: the “activity, negative = inhibition” value is -6.37% (inactive).

Take `C/C=C/C(=O)CCCC`: the “activity, negative = inhibition” value was 5.12% (inactive).

For `C=CCCCCCCCC`, the “activity, negative = inhibition” value is -18.6% (inactive).

Take `CC(C)=O`: the “activity, negative = inhibition” value is 8.05% (inactive).

As to `O=C(O)[C@@H]1[C@H]2C[C@H]3c4[nH]c5ccccc5c4CCN3C[C@@H]2CC[C@@H]1O`, the “activity, negative = inhibition” value is -9.89% [at 28.3 µM] (inactive).

Consider `O=C(O)C(=O)Nc1cccc(-c2nn[nH]n2)c1`, for which the “activity, negative = inhibition” value was -2.15% [at 28.3 µM] (inactive).

For `CN(C)N=Nc1ccccc1`, the “activity, negative = inhibition” value is -14.5% (inactive).

In the case of `OCCOc1ccc(OCCO)cc1`, the “activity, negative = inhibition” value is 15.7% (inactive).

Regarding `CC(C)CCCCCCc1ccc(O)cc1`, the “activity, negative = inhibition” value was -19.1% (inactive).

Take `C=CCS(=O)(=O)O`: the “activity, negative = inhibition” value was 1.56% (inactive).

Regarding `CCCCSCCCC`, the “activity, negative = inhibition” value was 0.0217% (inactive).

In the case of `CCNc1nc(N)nc(Cl)n1`, the “activity, negative = inhibition” value was 1.08% (inactive).

On to `Cc1ccc(N)cc1[N+](=O)[O-]`, for which the “activity, negative = inhibition” value is 3.52% (inactive).

For `CC(C[N+](C)(C)C)OC(N)=O` (centres undefined), the “activity, negative = inhibition” value is -20.3% [at 28.3 µM] (inactive).

For `O=C(O)CCCCCCCCCCCC(=O)O`, the Potency entry is “inactive”.

`COc1cc(C(=O)N2CCOCC2)cc(OC)c1OC`: the “activity, negative = inhibition” value is -1.51% [at 28.3 µM] (inactive).

The next assay has the same target. Put plainly: Cholinergic receptor muscarinic 1 (CHRM1) small molecule agonists, cell-based qHTS assay (AID 1963589). Note: nearly all actives have a fitted effect of over 35% in size. Note: potency is the fitted concentration of half-maximal effect. Particulars: CHRM1-CHO cells, agonist mode, calcium flux fluorescence; series mostly up to 76.8 µM; activation: at the top concentration. The method in brief:
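Each compound was tested at 15 concentrations across three independent runs on dye-loaded CHO cells stably expressing human CHRM1, reading intracellular calcium fluorescence kinetically at 1 sec intervals.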
On to `COc1ccc(NC(C)=O)cc1`, for which the “activation” value was 0.276% (inactive).

`c1cnc2cc3c(cc2n1)C1CNCC3C1`: the “activation” value is -0.761% [at 35.3 µM] (inactive).

With `OCc1c2ccccc2cc2ccccc12`, the “activation” value was -0.738% (inactive).

In the case of `Oc1ccc(Cl)cc1Sc1cc(Cl)ccc1O`, the Potency entry is “inactive”.

As for `CCCc1ccccc1`, the “activation” value is 0.37% (inactive).

With `C=CC(=O)OCCCCCC`, the “activation” value is -0.57% (inactive).

As for `CC(C)(C)C(=O)OCOP(=O)(COCCn1cnc2c(N)ncnc21)OCOC(=O)C(C)(C)C`, the “activation” value was 0.0573% [at 35.3 µM] (inactive).

As for `Oc1ccc(C(c2ccc(O)cc2)C(Cl)(Cl)Cl)cc1`, the Potency entry was “inactive”.

Turning to `Nc1cc(S(=O)(=O)O)cc2cc(S(=O)(=O)O)cc(O)c12`, the Potency result is “inactive”.

Regarding `N=C(N=C(N)N)N1CCOCC1`, the “activation” value is 0.0169% [at 35.3 µM] (inactive).

As to `Oc1c(Cl)ccc(Cl)c1Cl`, the Potency result was “inactive”.

Take `CC1=CC[C@@]23C[C@@H]1C(C)(C)[C@@H]2CC[C@H]3C`: the “activation” value was 1% (inactive).

For the compound `O=C(O)c1cccc(C(F)(F)F)c1`, the “activation” value was 0.431% (inactive).

With `CC(O)Cn1cnc2c1c(=O)n(C)c(=O)n2C` (centres undefined), the “activation” value was 1.67% [at 35.3 µM] (inactive).

Turning to `CN(C)CCOC(c1ccc(Cl)cc1)c1ccccn1` (centres undefined), the “activation” value was 14.3% [at 35.3 µM] (inactive).

With `O=C(O)c1cc(-c2ccccc2)nc2ccccc12`, the Potency result was “inactive”.

As for `CC1(C)C(O)C(C)(C)C1O` (centres undefined), the “activation” value was -0.312% (inactive).

On to `C/C=C/C(=O)CCCC`, for which the “activation” value is -0.174% (inactive).

Consider `C=CCCCCCCCC`, for which the “activation” value was 0.867% (inactive).

In the case of `CC(C)=O`, the “activation” value was 0.115% (inactive).

Take `O=C(O)[C@@H]1[C@H]2C[C@H]3c4[nH]c5ccccc5c4CCN3C[C@@H]2CC[C@@H]1O`: the “activation” value is 0.903% [at 35.3 µM] (inactive).

Turning to `C=CC(C)CCC=C(C)C` (centres undefined), the “activation” value is 0.267% (inactive).

In the case of `O=C(O)C(=O)Nc1cccc(-c2nn[nH]n2)c1`, the “activation” value was 0.0068% [at 35.3 µM] (inactive).

For the compound `CN(C)N=Nc1ccccc1`, the “activation” value is -0.0367% (inactive).

For `OCCOc1ccc(OCCO)cc1`, the “activation” value was 0.172% (inactive).

`CC(C)CCCCCCc1ccc(O)cc1`: the Potency result is “inactive”.

For `C=CCS(=O)(=O)O`, the “activation” value was 0.216% (inactive).

For the compound `CCCCSCCCC`, the “activation” value is -0.156% (inactive).

Consider `CCNc1nc(N)nc(Cl)n1`, for which the “activation” value was 0.0391% (inactive).

Regarding `Cc1ccc(N)cc1[N+](=O)[O-]`, the “activation” value was -0.0525% (inactive).

With `CC(C[N+](C)(C)C)OC(N)=O` (centres undefined), the Potency is 2.39 µM (active).

Consider `O=C(O)CCCCCCCCCCCC(=O)O`, for which the Potency result was “inactive”.

With `COc1cc(C(=O)N2CCOCC2)cc(OC)c1OC`, the “activation” value was -0.154% [at 35.3 µM] (inactive).
